Laboratory results: PubChem BioAssay (NCI)
The panel holds about 83,000 compounds, 20% with a hit somewhere; the sample as a whole holds those more often.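 Growth was measured after 48 h exposure to one concentration of compound in 96-well plates. Values under 10 count as active.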 A number with no mark means an inactive call. The source made the active and inactive calls.

Assays:
Test in all cases: NCI-60 one-dose screen, 48 h (100 = growth as untreated, 0 = no growth, -100 = all killed)
Conditions in all cases: 10 µM unless noted
HCT-15 colon = tested on: HCT-15 colon
HT29 colon = tested on: HT29 colon
SNB-75 CNS = tested on: SNB-75 CNS
SNB-19 CNS = tested on: SNB-19 CNS
U251 CNS = tested on: U251 CNS
PC-3 prostate = tested on: PC-3 prostate
SK-MEL-5 melanoma = tested on: SK-MEL-5 melanoma
UACC-62 melanoma = tested on: UACC-62 melanoma
LOX IMVI melanoma = tested on: LOX IMVI melanoma
SK-MEL-28 melanoma = tested on: SK-MEL-28 melanoma

Row | Compound | growth (HCT-15 colon) | growth (HT29 colon) | growth (SNB-75 CNS) | growth (SNB-19 CNS) | growth (U251 CNS) | growth (PC-3 prostate) | growth (SK-MEL-5 melanoma) | growth (UACC-62 melanoma) | growth (LOX IMVI melanoma) | growth (SK-MEL-28 melanoma)
1 | O=C1c2cccnc2C(=O)c2c1c(C(=O)OCCN1CCOCC1)c1ccccn21 | -65.6% (active) | -35.4% (active) | -13.9% (active) | 3.55% (active) | -47.5% (active) | 15.3% | -90.5% (active) | -52.7% (active) | -46% (active) | -3.26% (active)
2 | Oc1cc(O)c2c(=S)cc(-c3ccc(Cl)cc3)oc2c1 | 25.4% | 92.8% | 48.3% | 17.5% | 19.6% | 28.4% | 3.09% (active) | 22.6% | 38.6% | 40.5%
3 | CC/C=C\C[C@H](O)C/C=C1/C(=O)C=C[C@@H]1C/C=C\CCCC(=O)NC | -28.4% (active) | 0.814% (active) | 62.5% | 22.5% | -8.98% (active) | 13.6% | -94.5% (active) | -45.3% (active) | -72.2% (active) | -17.1% (active)
4 | COC(=O)[C@@H]1CC[C@]2(C)[C@H](CC[C@@H]3O[C@@]32C)[C@@]1(C)CC(=O)c1ccoc1 | 103% | 93.2% | 114% | 91.1% | 91.8% | 86% | 97.4% | 89.5% | 98.6% | 104%
5 | CCCC(=O)Oc1ccc(/C(=C(/CC)Cc2ccccc2)c2ccc(OCCN3CCCC3)cc2)cc1 | 41.8% | 16.5% | 62.5% | 94.2% | 49% | 70% | 66.2% | 23.7% | 25.2% | -19.8% (active)
6 | O=C(/C=C/c1cc2ccccc2[nH]c1=O)/C=C/c1cc2ccccc2[nH]c1=O | 48.2% | -39.2% (active) | 19.5% | 44.5% | -9.57% (active) | 9.61% (active) | -22.8% (active) | 13.5% | -65.4% (active) | 37.9%
7 | COc1ncc(-c2ccc3ncnc(Nc4cccc(Cl)c4)c3c2)cc1NS(C)(=O)=O | 30.8% | 22.3% | 9.09% (active) | 37.6% | 46.8% | 25.9% | 23.3% | 19.1% | 35.3% | –
8 | Cc1nc2nc(N)nc(N)c2nc1C | 98.6% | 102% | 93.2% | 95.1% | 99.5% | 92.7% | 101% | 91.1% | 101% | 109%
9 | COc1cc(OC)c(/C=C/C(=O)c2c(OC)cc(OC)cc2OC)c(OC)c1 | 26% | 3.25% (active) | 13.7% | 32.8% | 14.5% | 42.8% | 1.55% (active) | 7.8% (active) | 10.8% | 21.9%
10 | NC(N)=Nc1ccc(S(=O)(=O)O)cc1 | 102% | 111% | 88.7% | 90% | 111% | 99.1% | 101% | 86.9% | 96.5% | 103%
11 | O=C(CCN1CCOCC1)Nc1ccc(Cn2nnc3c2C(=O)c2nnn(Cc4ccc(NC(=O)CCN5CCOCC5)cc4)c2C3=O)cc1 | 93.6% | 1.57% (active) | -86.7% (active) | 27.1% | -58.7% (active) | 17.7% | -72.9% (active) | -17.3% (active) | -21.9% (active) | 31.7%
12 | O=C(CN1CCN(c2cc3c(cc2F)c(=O)c(C(=O)O)cn3C2CC2)CC1)Nc1nc(-c2ccccc2)cs1 | 82.4% | 72.7% | 69.6% | 86.8% | 43.8% | 64.7% | 78.9% | 78.8% | 36.5% | 87.5%
13 | COc1ccc(CNc2nccnn2)cc1 | 111% | 97.8% | 85.6% | 102% | 94.9% | 101% | 101% | 93.4% | 105% | 97.7%
14 | CC/C(Cc1ccccc1)=C(\c1ccc(OCCN2CCCC2)cc1)c1ccc(OC(C)=O)cc1 | 60.5% | 24.4% | 57.8% | 105% | 57.2% | 79.5% | 69.6% | 43.9% | 48.2% | 21%
15 | NC1=CC(=O)C(=O)c2ccccc21 | 92.1% | 106% | 113% | 93.2% | 88% | 91.1% | 77.5% | 39.4% | 7.65% (active) | 75.2%
16 | O=C1c2cc3c(cc2-c2c1c1cc(F)c(F)cc1c(=O)n2C[C@H](O)CO)OCO3 | 1.58% (active) | 0.994% (active) | 4.14% (active) | 6.51% (active) | -15.5% (active) | 8.59% (active) | -91.5% (active) | -48.2% (active) | -45.4% (active) | 10.1%
17 | CCCCCCCCCCCCCCCCCCSC1=CC(=O)C(OC)=C(OC)C1=O | 98.7% | 107% | 95.1% | 91.9% | 76.4% | 52% | 86.3% | 77% | 45.9% | 97.3%
18 | CCN(CC)CCC(=O)Nc1ccc(Cn2nnc3c2C(=O)c2nnn(Cc4ccc(NC(=O)CCN(CC)CC)cc4)c2C3=O)cc1 | 95.3% | -51% (active) | -92.8% (active) | -83.4% (active) | -85.1% (active) | -1.02% (active) | -96.8% (active) | -79.6% (active) | -12.6% (active) | -60.9% (active)
19 | CC/C(Cc1ccccc1)=C(/c1ccc(O)cc1)c1ccc(OCCN2CCCC2)cc1 | -56.2% (active) | -57% (active) | -22.6% (active) | 0.126% (active) | -89.1% (active) | -32.2% (active) | -100% (active) | -77.7% (active) | -100% (active) | -84.5% (active)
20 | C=C1CCC2C3(C)COC(c4ccc(OC)cc4Br)OC3CCC2(C)C1/C=C/C1=CCOC1=O (centres undefined) | 65.7% | 75.6% | 82.3% | 97.4% | 74.7% | 47.7% | 45.3% | 61.9% | 71.1% | 80.2%
21 | Nc1ccc(N2CCOCC2)cc1 | 103% | 109% | 91.9% | 91.1% | 98% | 101% | 92.7% | 86.6% | 104% | 118%
22 | CCOC(=O)c1c2c(n3ccc(NC(=O)CCN4CCOCC4)cc13)C(=O)c1ncccc1C2=O | 33.9% | 32.7% | 52.7% | 54.6% | 41.5% | 51% | 42.3% | 27.7% | 15% | 77.8%
23 | CCN(CC)C12CCCCC1(C)C(C#N)(C#N)C(C#N)=C(N)O2 (centres undefined) | 106% | 101% | 92.1% | 106% | 103% | 115% | 116% | 90.8% | 98.9% | 99.3%
24 | CNCCCn1c2c(c3ccc([N+](=O)[O-])cc3c1=O)C(=O)c1cc(OC)cnc1-2 | -27.5% (active) | -19.2% (active) | -26.5% (active) | 2.67% (active) | -61.1% (active) | 2.02% (active) | -98.8% (active) | -77.1% (active) | -89% (active) | -67% (active)
25 | CC/C(=C(\c1ccc(O)cc1)c1ccc(OCCN(C)CCN(C)C(=O)CCCCC(=O)c2c(C)[nH]c(/C=C3\N=C(c4ccc[nH]4)C=C3OC)c2C)cc1)c1ccccc1 | 60% | 29.3% | 105% | 114% | 72% | 61.2% | 77.8% | 95.4% | 44.9% | 89.7%
26 | COc1ccc(N(Cc2cc(OC)c(OC)c(OC)c2)C2OC(=O)c3ccccc32)cc1 (centres undefined) | 36.1% | 5.34% (active) | -6.32% (active) | 53.3% | 19.4% | 25.2% | 18.2% | 44.2% | 46.2% | 55.5%
27 | COc1ccc(C2Nc3ccccc3-n3cccc32)cc1 (centres undefined) | 92.9% | 108% | 105% | 97.8% | 98% | 71.7% | 93.1% | 81.9% | 97.3% | 106%
